{
  "source": "ChEMBL document CHEMBL3988442",
  "about": "“University of Dundee, Small-Polar-MMV Screening Library” (2021)",
  "note": "Hit rate of the full screen: of about 48,000 compounds, about 13,000 (27%) showed an effect of 50% or more. This is one part of the list.",
  "data": [
    {"tested_on": "Wolbachia pipientis", "test": "Anti-Wolbachia Cell-Based Screen", "type": "functional", "design": "scale not given: in the data most compounds retested in dose-response had high values", "conditions": "5 µM", "units": {"Percent Effect": "%"}, "values": [
      {"smiles": "COc1ccc(CN2C[C@@H]3CC[C@H](C2)N(Cc2snnc2C)C3)cc1", "Percent Effect": -1.178},
      {"smiles": "COc1nn(C)cc1C(=O)NCC(=O)Nc1cccnc1", "Percent Effect": 5.398},
      {"smiles": "O=C(NCCc1ccccc1)NCC(O)c1cccc(F)c1", "note": "(centres undefined)", "Percent Effect": 91.4},
      {"smiles": "O=C(COCc1ccccc1)N1CCCC(n2cncn2)C1", "note": "(centres undefined)", "Percent Effect": 1.365},
      {"smiles": "O=C(C1CN(CC2CCOCC2)CC12CCOCC2)N1CCOCC1.O=C(O)C(F)(F)F", "note": "(centres undefined)", "Percent Effect": 5.554},
      {"smiles": "COCC(=O)N1CCC2(CCC(C(=O)N3CCCC3)O2)CC1", "note": "(centres undefined)", "Percent Effect": -11.51},
      {"smiles": "CCC(=O)N1CCC(c2cncc(Oc3cccnc3)n2)CC1", "Percent Effect": 118.9},
      {"smiles": "CC(C)(C)n1ncc2c(=O)n(CC(=O)NCc3ccccc3)cnc21", "Percent Effect": 3.953},
      {"smiles": "COc1ccnc(N2CCN(C(=O)c3csc(C4CC4)n3)CC2)n1", "Percent Effect": 22.41},
      {"smiles": "O=c1cc(N2CCCC2)cnn1CCc1cccc(F)c1", "Percent Effect": 9.222},
      {"smiles": "CN(C)CCNC(=O)c1ccc(OC2CCN(S(C)(=O)=O)CC2)c(Cl)c1", "Percent Effect": -4.841},
      {"smiles": "Nc1nc(N)c2c(n1)OC1(CCN(C(=O)CC3CCCNC3)CC1)C2", "note": "(centres undefined)", "Percent Effect": 130},
      {"smiles": "Cc1ccc(C(=O)N2CCC3(CC2)c2ccccc2[C@@H](N)[C@@H]3O)c(=O)[nH]1", "Percent Effect": 1.157},
      {"smiles": "O=C(Nc1cc(F)ccc1OCC1CCCO1)c1ccc(O)nc1", "note": "(centres undefined)", "Percent Effect": 10.58},
      {"smiles": "CN(C)S(=O)(=O)c1ccc(CN2CCCC2c2ccc[nH]2)o1", "note": "(centres undefined)", "Percent Effect": -2.919},
      {"smiles": "O=C1CO[C@@H]2CN(S(=O)(=O)c3ccccc3)C[C@H]2N1CC1CC1", "Percent Effect": -2.601},
      {"smiles": "CC(C)c1cnc(N2C[C@H](CO)C[C@H](CN3CCOCC3)C2)nc1", "Percent Effect": -10.14},
      {"smiles": "CCc1nc(CCNC(=O)C2CCOC2)sc1C", "note": "(centres undefined)", "Percent Effect": -3.855},
      {"smiles": "COC[C@@]12CC[C@@H](N3CCOCC3)C[C@H]1CCN(c1ncccc1F)C2", "Percent Effect": -2.051},
      {"smiles": "CN(C)C1CCCN(C(=O)NCCNC(=O)C2CCCCC2)C1", "note": "(centres undefined)", "Percent Effect": 2.915},
      {"smiles": "CCN(CC)CCn1cnc(-c2ccccc2)c1-c1ncc[nH]1", "Percent Effect": -14.65},
      {"smiles": "Cc1cnccc1N1CCCN(C(=O)CCc2n[nH]c(C)c2C)CC1", "Percent Effect": -9.911},
      {"smiles": "CNC(=O)COc1ccccc1CNC1CCc2ncnn2C1", "note": "(centres undefined)", "Percent Effect": -1.235},
      {"smiles": "CC(C)N1CCC(c2cc(C(F)(F)F)n3ccnc3n2)CC1", "Percent Effect": 75.91},
      {"smiles": "COCc1noc(-c2ccc(N3CCCC3c3ccc(F)cc3)nc2)n1", "note": "(centres undefined)", "Percent Effect": 17.95},
      {"smiles": "Cc1cccc(CN2CCN(C(=O)c3ccc(C)[nH]c3=O)CC2)c1", "Percent Effect": -0.706},
      {"smiles": "Cc1cc(C)n(C2CCCN(C(=O)c3cc(C(N)=O)cs3)C2)n1", "note": "(centres undefined)", "Percent Effect": 143.1},
      {"smiles": "CN(C)S(=O)(=O)c1ccc(CNC(=O)C2CC(=O)N(C(C)(C)C)C2)cc1", "note": "(centres undefined)", "Percent Effect": 129.4},
      {"smiles": "CC(C)(O)CN1CCN(C(=O)c2sccc2C2CC2)CC1", "Percent Effect": -8.363},
      {"smiles": "CC(C1CCN(Cc2ccc(N(C)C)nc2)CC1)N1CCOCC1", "note": "(centres undefined)", "Percent Effect": 11.4},
      {"smiles": "CC(C)CC(=O)N1CCc2ccc(S(=O)(=O)N3CCN(C)CC3)cc2C1", "Percent Effect": 0.4144},
      {"smiles": "CN(Cc1cccnc1)[C@@H]1CN(C(=O)c2ccoc2)[C@@H]2CCCO[C@H]12.O=C(O)C(F)(F)F.O=C(O)C(F)(F)F", "Percent Effect": 116.4},
      {"smiles": "COCC[C@]1(O)CCN(C(=O)CCc2cnn(C)c2)C[C@H]1C", "Percent Effect": 4.52},
      {"smiles": "Cc1n[nH]c(=O)c2c(NC(=O)CN3CCOCC3C)oc(C)c12", "note": "(centres undefined)", "Percent Effect": 12.8},
      {"smiles": "CCCc1c(C(=O)N2CCN(Cc3ccccn3)CC2)cnn1C", "Percent Effect": 12.63},
      {"smiles": "Cc1ccc(CC(=O)N(C)CC2(O)CCN(c3ccccn3)C2)s1", "note": "(centres undefined)", "Percent Effect": -7.019},
      {"smiles": "CN(Cc1ncnn1C1Cc2ccccc2C1)C1CCS(=O)(=O)C1", "note": "(centres undefined)", "Percent Effect": 124.4},
      {"smiles": "CC(=O)N(C)CC(=O)NCC1(c2cccc(C)c2)CCCC1", "Percent Effect": -4.333},
      {"smiles": "Cc1nnc2ccc(N3CCN(CCc4ccccn4)CC3)nn12", "Percent Effect": 75.62},
      {"smiles": "CC(C)c1cc(C(=O)N[C@H]2CN(C3CCOCC3)C[C@@H]2C2CC2)no1", "Percent Effect": -8.943},
      {"smiles": "CCc1noc(CN(CCC2CCCCC2)CC(N)=O)n1", "Percent Effect": 163.4},
      {"smiles": "CCN1C[C@@H]2CN(C(=O)NCc3ccccc3)CCC[C@]2(C(=O)O)C1.O=C(O)C(F)(F)F", "Percent Effect": -6.91},
      {"smiles": "Cc1ncsc1CN1C[C@@H]2CCCO[C@@H]2[C@H](N(C)C(C)C)C1.O=C(O)C(F)(F)F.O=C(O)C(F)(F)F", "Percent Effect": -15.14},
      {"smiles": "CCc1nnsc1C(=O)NCCCC(CC)(CC)C1OCCO1", "Percent Effect": -13.99},
      {"smiles": "O=C1NCC(C(=O)N(Cc2ccc(C(F)(F)F)cc2)C2CC2)N1", "note": "(centres undefined)", "Percent Effect": -7.127},
      {"smiles": "Cc1cc(SCC(=O)O)nc2nn(CC(F)F)c(C)c12", "Percent Effect": 120.4},
      {"smiles": "CCC(NC(=O)c1ccc(OC)nn1)c1nc(C(F)(F)F)cs1", "note": "(centres undefined)", "Percent Effect": -7.754},
      {"smiles": "CC(C)(C)c1ncc(C(=O)NCCNC(=O)c2ccco2)s1", "Percent Effect": 107.2},
      {"smiles": "Cc1ccc(-c2nc(CN3CCN(S(=O)(=O)N(C)C)CC3)cs2)o1", "Percent Effect": 2.093},
      {"smiles": "CC(CC(=O)NCCNS(C)(=O)=O)C1CCCCC1", "note": "(centres undefined)", "Percent Effect": 132.7},
      {"smiles": "CNC(=O)CCN(C)c1nc(-c2ccncc2)nc2c1CCNC2", "Percent Effect": 97.6},
      {"smiles": "c1cc(-c2nnn3c2COC(CNCC2CCOCC2)C3)ccn1", "note": "(centres undefined)", "Percent Effect": -54.53},
      {"smiles": "CC(C)C1CCCN1C(=O)c1ccc(-n2ncc(C#N)c2N)cc1", "note": "(centres undefined)", "Percent Effect": -2.457},
      {"smiles": "Cc1cc(C2CCC2)nc(N2CCN(Cc3nccn3C)CC2)n1", "Percent Effect": -10.5}
    ]}
  ]
}
